# This is a sample that favours compounds with a hit; in the whole collection about 7.2% have one here.
# AHR activator: human AHR activation. P35869. AHR-responsive luciferase reporter cells, luminescence. activation, % at 5 µM. hit rate 2.5% among 320,000. AID 2796; in the data active means activation above about 47%
# Target sequence (P35869 whole entry, looked up): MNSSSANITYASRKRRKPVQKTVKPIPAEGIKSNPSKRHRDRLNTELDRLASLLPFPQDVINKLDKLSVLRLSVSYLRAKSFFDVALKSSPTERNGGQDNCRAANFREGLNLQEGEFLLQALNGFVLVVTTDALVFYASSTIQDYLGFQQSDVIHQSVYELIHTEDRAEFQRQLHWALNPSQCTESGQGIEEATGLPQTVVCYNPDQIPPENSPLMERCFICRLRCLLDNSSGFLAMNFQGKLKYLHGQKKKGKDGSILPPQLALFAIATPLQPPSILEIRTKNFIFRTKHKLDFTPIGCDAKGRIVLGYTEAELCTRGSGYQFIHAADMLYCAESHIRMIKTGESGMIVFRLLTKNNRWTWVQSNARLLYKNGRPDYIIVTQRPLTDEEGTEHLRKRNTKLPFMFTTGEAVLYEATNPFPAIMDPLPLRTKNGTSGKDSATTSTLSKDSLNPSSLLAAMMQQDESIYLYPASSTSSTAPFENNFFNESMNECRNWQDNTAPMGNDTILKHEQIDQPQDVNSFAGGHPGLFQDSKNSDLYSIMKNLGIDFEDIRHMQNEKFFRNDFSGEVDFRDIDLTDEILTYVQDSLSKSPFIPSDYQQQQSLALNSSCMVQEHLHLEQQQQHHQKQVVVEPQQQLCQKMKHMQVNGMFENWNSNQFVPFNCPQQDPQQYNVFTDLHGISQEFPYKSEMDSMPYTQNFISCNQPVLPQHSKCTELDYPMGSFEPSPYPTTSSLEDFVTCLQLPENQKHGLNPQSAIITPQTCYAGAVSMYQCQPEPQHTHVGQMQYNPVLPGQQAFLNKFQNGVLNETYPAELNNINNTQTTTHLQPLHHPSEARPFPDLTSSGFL
# ALR inh: blocks human ALR sulfhydryl oxidase activity; AID 485317; P55789; inhibition, % (test concentration not listed); purified ALR, DTT oxidation, H2O2 HRP-luminol luminescence; hit rate 3.8% among 290,000;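 active means mean replicate inhibition above about 79%, with every replicate also reaching it, limit read from the data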
# Efflux pump mplx: inhibitors of Candida antifungal efflux pumps expressed in yeast. AID 485275. inhibition, % at 10 µM. hit rate 0.44% among 330,000. S. cerevisiae Candida pump triplex, Nile Red efflux;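 active means plate passing quality check with inhibition over a set limit, or well fluorescence over plate mean plus 4 SD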;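 further: Nile Red retained in pooled yeast measured as flow cytometry median fluorescence; higher means more Nile Red kept so more efflux inhibition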
# SUMO Mot1 rescue: blocks SUMOylation pathway, rescuing yeast Mot1-301 growth; S. cerevisiae Mot1-301 growth rescue, ATP luminescence, 38.5C; percent above DMSO median, 100 means doubled; growth rescue, % at 18.8 µM; hit rate 1% among 320,000; AID 2716;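 active means every valid replicate shows activation above 250% relative to neutral control wells; inactive means the rest, any valid replicate at or below 250%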
# Bfl-1 A1 inh: inhibitors of the anti-apoptotic protein A1, read as caspase activation. hit rate 0.066% among 330,000. MEF A1-2A-BIM cells, Caspase-Glo 3/7 luminescence, 3 h; percent of clofoctol response, vehicle zero. caspase activation, % (no concentration beside the values). AID 2462;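 active means over half of replicate activation scores above 10%, or exactly half above 10 with the replicate mean above 10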
# VLA-4 inh: inhibition in a human VLA-4 binding assay; inhibition, % (about 7 µM as worked out from the volumes in the protocol); hit rate 0.2% among 330,000; VLA-4 expressing cells, ligand binding flow cytometry; AID 2557; in the data active means inhibition above about 50%
# Yeast Mot1 SUMO: inhibits SUMO pathway, affecting Mot1-301 yeast growth; shares compounds with SUMO Mot1 rescue; S. cerevisiae Mot1-301 galactose growth, ATP luminescence, 24 h; -100 = growth of slx-deleted rescue strain; growth activity, percent, % at 42 µM; 2,300 tested, under 10 active;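 active means Signal drops as the depositor expects, and the fitted half-maximal dose is no more than ten times the top valid tested dose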;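 further: more negative values mean stronger growth rescue toward the control strain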
# Hits are given with their value; – = inactive; · = no result given; + = active, no number.
SMILES,AHR activator,ALR inh,Efflux pump mplx,SUMO Mot1 rescue,Bfl-1 A1 inh,VLA-4 inh,Yeast Mot1 SUMO
Nn1c(SCc2cc([N+](=O)[O-])cc3c2OCOC3)nnc1-c1ccccn1,–,–,–,531,–,–,–
O=[N+]([O-])c1cccc(-c2nnnn2-c2cccc(F)c2)c1,–,–,–,–,–,–,·
CCOc1ccc2[nH]c(=O)c(CN(Cc3ccco3)C(CC)c3nnnn3Cc3ccccc3)cc2c1 (centres undefined),–,–,–,+,–,–,–
O=C1CCCCN1CCC(=O)N1CCCC(Nc2ccc(F)c(F)c2)C1 (centres undefined),–,–,–,–,–,–,·
O=C1c2nccnc2C(=O)N1c1ccc(C(F)(F)F)cc1,–,–,–,588,–,–,–
Cc1ccc(NC(=O)CN2C(=O)NC(Cc3ccccc3)C2=O)cc1Cl (centres undefined),–,–,–,–,–,–,·
CC1CCCC(C)N1C(=O)CSc1nnnn1-c1cccc2c1CCCC2 (centres undefined),–,–,–,414.1,–,–,–
CCNc1ccc(Br)cc(C(=O)/C=C/c2ccc(Cl)cc2Cl)c1=O,–,–,–,–,–,–,·
CCOCCN1CCN(c2c(C)c(C)nc3cc(-c4cc(OC)cc(OC)c4)nn23)CC1,–,–,–,–,–,–,·
Cc1ccc(CNS(=O)(=O)c2c(C(=O)N3CCCCC3)c(C)n(C)c2C)o1,–,–,–,–,–,–,·
Cc1ccc(CN(C)C(=O)c2ccc3c(c2)NC(=O)CS3)o1,–,–,–,364,–,–,–
CCOc1ccc(N(CC(=O)NC2CCC(C)CC2)S(=O)(=O)c2c(C)noc2C)cc1 (centres undefined),–,–,–,461,–,–,–
CNC(=O)COC(=O)c1cc(-c2ccco2)nc2ccccc12,–,–,–,+,–,–,–
COC(=O)C(NC(C)=O)(Nc1nc2ccc(S(C)(=O)=O)cc2s1)C(F)(F)F (centres undefined),–,·,–,+,–,–,–
O=C(CSc1nnc(-c2cccs2)n1-c1ccccc1)c1ccc2c(c1)OCCO2,–,–,–,+,–,–,–
O=C(C1CCN(S(=O)(=O)N2CCC3(CC2)OCCO3)CC1)N1CCC(Cc2ccccc2)CC1,–,–,–,398,–,–,–
CC(OC(=O)c1ccc(Cl)cc1)C(=O)NCC1CCCCC1 (centres undefined),–,–,–,–,–,–,·
C/C(N)=C(/C#N)C(=O)CSc1n[nH]c(-c2ccccc2Br)n1,–,·,–,–,–,–,·
c1ccc2cc(Cn3ccnc3)ccc2c1,–,–,–,413,–,–,–
O=c1nc(-c2ccccc2)n(-c2ccccc2)[nH]1,–,·,–,–,–,–,·
COc1ccc(N2C(=O)CSC2c2ccc([N+](=O)[O-])cc2)cc1 (centres undefined),–,98,–,580,–,–,–
Cn1c(=O)c2c(nc(N/N=C/c3ccc(OC(=O)c4ccco4)cc3)n2Cc2ccccc2Cl)n(C)c1=O,–,–,–,+,–,–,–
O=C(c1ccc(Br)cc1)c1sc(N2CCOCC2)nc1-c1ccccc1,–,–,–,–,–,–,·
O=C1CCc2cc(S(=O)(=O)N3CCC(C(=O)NC4CCCC4)CC3)ccc2N1,–,–,–,518,–,–,–
Cc1ccc(S(=O)(=O)N2CCN(c3ccc(C(=O)N4CCOCC4)cc3[N+](=O)[O-])CC2)cc1,–,–,–,–,–,–,·
SMILES,AHR activator,ALR inh,Efflux pump mplx,SUMO Mot1 rescue,Bfl-1 A1 inh,VLA-4 inh,Yeast Mot1 SUMO
Cc1cc(C(=O)N2CCCC(Nc3ccc(F)cc3)C2)n(C)n1 (centres undefined),–,–,–,–,–,–,·
COc1ccc(C(=O)NCCSc2ccc(C)cc2)cc1,–,–,–,470,–,–,–
Cc1cccc(C(=O)N2CCC(=O)N(C(COCc3ccccc3)Cc3ccccc3)CC2)c1 (centres undefined),–,–,–,–,–,–,·
Cc1ccc(-c2nnc(Nc3ccccc3)c3ccccc23)cc1S(=O)(=O)NCC1CCCO1 (centres undefined),–,–,–,·,–,–,·
Cc1ccc(NC(=O)c2ccc3c(c2)CCN3S(C)(=O)=O)cc1C,–,–,–,–,–,–,·
O=C(CN1C(=O)NC2(CCCC2)C1=O)Nc1nc2ccccc2[nH]1,–,–,–,553,–,–,–
O=C(Nc1ccc(Cl)c([N+](=O)[O-])c1)c1ccco1,–,–,–,–,–,–,·
Cc1ccc(N(C(=O)Cn2nnc3ccccc32)C(C(=O)NC2CCCCC2)c2cn(C)nc2C)cc1 (centres undefined),–,–,–,835,–,–,–
O=C(CN1CCN(C(=O)c2cccc(-n3cnnn3)c2)CC1)Nc1ccccc1Cl,–,–,–,–,–,–,·
COc1cc(/C=N/NC(=O)c2ccncc2)ccc1OC(=O)c1ccco1,–,–,–,404.4,–,–,–
O=C(CSc1nc(C2CC2)nc2sc3c(c12)CCCC3)NCc1ccco1,–,–,–,–,–,–,·
Cc1cc(C)cc(OCC(=O)OCC(=O)c2c(N)n(C)c(=O)n(C)c2=O)c1,–,–,–,–,–,–,·
COc1ccc(C)cc1NC(=O)C12CCC(C)(C(=O)O1)C2(C)C (centres undefined),–,–,–,461,–,–,–
CCOC(=O)N1CCC(N2C(=O)c3ccc(C(=O)Nc4ccc(OC)cc4)cc3C2=O)CC1,–,–,–,–,–,–,·
O=C(CN(CC1CCCO1)C(=O)CNS(=O)(=O)c1ccc(F)cc1)NCc1ccccc1 (centres undefined),–,·,–,886,–,–,–
COc1ccc(N(C(=O)c2ccco2)C(C(=O)NC2CCCCC2)c2ccccc2)cc1 (centres undefined),–,–,–,694,–,–,–
CC1CCCCN1CCCNC(=O)c1cc(Br)c(Br)[nH]1 (centres undefined),–,–,–,–,–,–,·
Cc1cc(C)c(NC(=O)Cn2c([N+](=O)[O-])cnc2C)c(C)c1,–,–,–,+,–,–,–
CCOc1ccc(S(=O)(=O)n2cc(F)c(=O)[nH]c2=O)cc1,–,–,–,–,–,–,·
O=C(O)C1CCCN(S(=O)(=O)c2cccs2)C1 (centres undefined),–,–,–,–,–,–,·
Cc1ccc(OCCC(=O)N(CCC(C)C)c2c(N)n(Cc3ccccc3)c(=O)[nH]c2=O)cc1,–,–,–,–,–,–,·
O=C(c1ccncc1)N1CCN(c2ccc(F)cc2)CC1,–,–,–,·,–,–,·
Cc1cc(C)cc(N(CC(=O)Nc2cccc(C)n2)S(=O)(=O)c2c(C)noc2C)c1,–,–,–,528,–,–,–
Nc1[nH]nc2nc3ccccc3cc12,–,–,–,–,–,–,·
